Sfp PPTase inh – blocks B. subtilis Sfp PPTase activity; Q9F4F7; Biochemical Sfp PPTase activity, qHTS; Potency, µM, for the others: largest response in the series, negative = inhibition, usual class: inhibitors; 310,000 compounds, 3.5% hits; AID 1490;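 also: the enzyme is Sfp with the accession as filed and its product quenches rhodamine fluorescence; 0% = enzyme reaction without inhibitor and -100% = no enzyme wells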
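Buffer: 50 mM Hepes-Na pH 7.6, 10 mM MgCl2, 0.01% Nonidet P-40, 0.01% BSA. Enzyme 15 nM, pre-exposed to compound 15 min; substrates then added and fluorescence change tracked over 30 min.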
BAZ2B block – blocks human BAZ2B | Q9UIF8 | AlphaScreen BAZ2B-H3K14Ac peptide displacement | Potency, µM (doses to about 114 µM), for inactives: at the highest dose activity change, negative = inhibition, usual class: inhibitors | 360,000 compounds, 4.4% hits | AID 504333; also: % is scaled to controls: 0 for no effect and ±100 for the full control effect; nearly all actives have a fitted effect of over 60% in size
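Compounds, titrated to a top concentration of 110 uM, were incubated 30 min at room temperature with preformed BAZ2B/acetyl-K14 H3 peptide complex (50 nM each). Proximity signal was measured by AlphaScreen after 20 min with beads.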
PLK1 PBD inh – inhibitors of human PLK1 polo-box domain binding; Plk1 PBD binding of FITC phosphopeptide, fluorescence polarization; Potency, µM, for inactives: max response, negative = inhibition, actives largely listed as inhibitors; 360,000 compounds, 2.8% hits; AID 720504; also: series mostly up to about 57 µM; % is scaled to controls: 0 for no effect and ±100 for the full control effect; nearly all actives have a fitted effect of over 65% in size
Target sequence (P53350 whole entry, looked up, the tested form may be a part): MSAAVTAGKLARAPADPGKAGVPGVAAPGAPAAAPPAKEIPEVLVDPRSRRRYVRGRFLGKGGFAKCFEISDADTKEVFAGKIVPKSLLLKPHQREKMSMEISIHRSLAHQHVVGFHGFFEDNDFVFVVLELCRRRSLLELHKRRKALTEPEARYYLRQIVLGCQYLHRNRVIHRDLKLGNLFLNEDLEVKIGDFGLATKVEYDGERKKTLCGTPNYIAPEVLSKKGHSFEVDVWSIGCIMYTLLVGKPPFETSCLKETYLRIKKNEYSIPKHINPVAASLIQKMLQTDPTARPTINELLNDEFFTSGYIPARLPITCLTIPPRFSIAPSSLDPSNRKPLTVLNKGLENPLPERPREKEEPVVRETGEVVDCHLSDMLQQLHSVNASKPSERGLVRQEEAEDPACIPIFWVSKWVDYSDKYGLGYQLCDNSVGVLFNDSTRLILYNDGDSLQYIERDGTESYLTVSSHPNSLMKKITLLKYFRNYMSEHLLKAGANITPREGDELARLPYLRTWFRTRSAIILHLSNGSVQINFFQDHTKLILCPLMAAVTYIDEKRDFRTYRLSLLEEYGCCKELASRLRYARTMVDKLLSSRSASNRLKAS
JMJD2A Tudor – inhibitors of human JMJD2A Tudor domain; O75164; AlphaScreen JMJD2A-Tudor / H3K4me3 peptide binding; Potency, µM (doses to about 114 µM), for inactives: at the top dose activity change, negative = inhibition, hits mostly inhibitors; 390,000 compounds, 4.4% hits; AID 504339; also: % is scaled to controls: 0 for no effect and ±100 for the full control effect; nearly all actives have a fitted effect of over 50% in size
G9a block – inhibitors of human histone lysine methyltransferase G9a; Potency, µM (top dose mostly 102 µM), inactives show at the top dose activity, negative = inhibition, actives largely listed as inhibitors; 350,000 compounds, 8.8% hits; G9a H3K9 monomethylation, AlphaScreen, 2 h; AID 504332; Q96KQ7; also: % is scaled to controls: 0 for no effect and ±100 for the full control effect; nearly all actives have a fitted effect of over 75% in size
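Readings reflect AlphaScreen signal from monomethyl-H3K9 antibody detection. HMT at 20 nM; substrate b-H3K9 500 nM; cofactor SAM 20 uM; 2 h RT reaction; compounds tested as titrations in qHTS with 15 min preincubation.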
HP1b chromo inh – HP1-beta chromodomain-methylated histone interaction inhibition. AlphaScreen HP1-beta / biotin-H3K9me3 peptide binding. Potency, µM (series often up to 114 µM), without a hit: at the top dose activity change, negative = inhibition, most hits filed as inhibitors. 390,000 compounds, 0.56% hits. AID 540317; also: nearly all actives have a fitted effect of over 70% in size
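HP1-beta protein (50 nM final) preincubated 30 min at room temperature with biotinylated H3(1-18)K9me3 peptide (50 nM) in PBS pH 7.4, 0.01% Tween-20, then compound added for 30 min. AlphaScreen streptavidin donor/nickel chelate acceptor beads (10 ug/mL final), 30 min dark, luminescence read.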
The depositor's hits bear a star; ? = inconclusive; . = no result given; [ ] = remark or other dose. An excerpt weighted towards active compounds, which were near 12% of everything screened. Calls follow the shape of the dose curve; as a rule, active = well fitted curve in the direction sought with a large enough effect; inconclusive = small, poorly fitted or top-dose-only effect, or another doubt; inactive = no such curve, though single readings can be large; an effect the other way counts as inactive or inconclusive. Potency is read from the fitted curve at half-maximal effect.

SMILES	Sfp PPTase inh	BAZ2B block	PLK1 PBD inh	JMJD2A Tudor	G9a block	HP1b chromo inh
O=C(Nc1cccc(Cl)c1)N1CCOCC1	4%	-7%	5%	-11%	7%	15%
Cc1cccc(NC(=O)CSc2nc3ccccc3nc2N2CCC(C)CC2)c1	.	42%	.	53%	119%[59 µM]	109%
O=C(O)COc1ccc(/C=C/c2nc3ccc([N+](=O)[O-])cc3s2)cc1	4%	-1%	24µM*	-21%[11.4 µM]	-4%[59 µM]	5%
COc1ccc(CCNC(=O)C2CCN(S(=O)(=O)c3c(C)noc3/C=C/c3ccc(C)cc3)CC2)cc1OC	.	-1%	.	1%	-2%[59 µM]	26%[57 µM]
COc1cc(C2Nc3ccccc3C(=O)N2Cc2ccccc2)ccc1OCc1ccc(NC(C)=O)cc1 (centres undefined)	.	.	.	-22%	.	.
CCCn1c2ccccc2c2cc(C(=O)O)ccc21	-15%	-4%	-11%	-21%	?	6%
O=C(/C(C=Nc1ccc(Br)cc1)=C(/O)c1ccco1)C(F)(F)F	6%	-1%	-5%	-25%	45µM*	38%
Cc1ccc(/C=N/Nc2nc(C(C)(C)C)cs2)o1	50µM*	45µM*	?	45µM*	10µM*	?
CCn1c(SCC(=O)Nc2ccccc2C(=O)OC)nnc1-c1ccc(N)cc1	7%	3%	-8%	-8%	45µM*	9%
N#Cc1ccsc1NC(=O)CCS(=O)(=O)c1ccccc1	-7%	-4%	?	-9%	45µM*	50%
Cc1ccc(NC(=O)CN2CCc3ccccc3C2)cc1S(=O)(=O)N(C)C	-33%	50µM*	-17%	3.2µM*	10µM*	?
O=C(Nc1ccc([N+](=O)[O-])cc1Cl)c1cc(Cl)cc(Cl)c1O	.	.	.	45µM*	.	-28%
Cc1ccc(/C=N/NC(=S)N2CCOCC2)cc1	-8%	?	-5%	-34%	28µM*	13%
O=c1c(-c2ccc(F)cc2)nc2cnc(Oc3cccc(Cl)c3)nc2n1C[C@H]1CCCO1	2%	.	.	.	0%[0.501 µM]	.
O=C(O)c1sccc1S(=O)(=O)N1CCOCC1	.	6%	-1%	-5%	-3%[12.7 µM]	46%
COc1cccc(C(C)(O)c2nc(-c3cccc(NC(C)=O)c3)cs2)c1 (centres undefined)	.	.	-2%	.	.	.
C#CCOCCOCCOCCNc1nc(N2CCN(C(=O)[C@H](CCCCN)n3cc([C@@H](N)C(C)CC)nn3)CC2)nc(N2CCN(C(=O)[C@H](CCCCN)n3cc([C@@H](N)CO)nn3)CC2)n1 (some centres undefined)	3%	22µM*	.	.	?	.
COC(=O)c1ccc(NC(=O)CSc2ccc(-c3cccs3)nn2)cc1	.	-3%	.	4%	-1%[59 µM]	26%
Cc1ccccc1OCC(=O)NNC(=O)Cn1[nH]c(=O)c2ccccc2c1=O	.	.	-2%	-10%	.	10%[57 µM]
O=c1[nH]c2ccc(Br)cc2c(-c2ccccc2)c1CN1CCOCC1	-11%	-11%	?	?	50µM*	13%
Fc1ccc(OCCCCCN2CCCC2)cc1	6%	2%	-4%	-12%	3%[59 µM]	24%
CC1(C(=O)Nc2ccc3nc[nH]c3c2)CCN1C(=O)C/C=C/c1ccccc1 (centres undefined)	.	.	-11%	.	.	.
O=C(Oc1cccc2ccccc12)c1ccco1	-7%	5%	-7%	16%	?	58%
C#CCSc1nnc(-c2ccc(OC)cc2)o1	-3%	0%	?	3%	45µM*	-6%
O=C(OCC(=O)N1c2ccccc2Sc2ccccc21)C1CC(=O)N(Cc2ccco2)C1 (centres undefined)	-24%	?	-3%	?	50µM*	-13%
SMILES	Sfp PPTase inh	BAZ2B block	PLK1 PBD inh	JMJD2A Tudor	G9a block	HP1b chromo inh
O=C(CCN1c2ccccc2Sc2ccccc21)OCC(=O)N1CCN(C(=O)c2ccco2)CC1	11%	50µM*	-2%	?	?	?
CCOc1ccccc1NC(=O)c1c(NC(=O)c2ccccc2C)sc2c1CCC(C)C2 (centres undefined)	.	4%	.	-12%	14µM*	15%
COc1ccccc1NC(=O)COC(=O)/C=C/c1ccc2c(c1)OCO2	79µM*	-5%	-18%	-10%	1%[59 µM]	33%
CCOC(=O)C1CCN(C(=O)Cc2ccccc2OC)CC1	2%	-13%	-9%	-5%	-13%	17%
COC(=O)c1ccc(C)c(NC(=O)CN(c2ccccc2)S(=O)(=O)N(C)C)c1	14%	-13%	21µM*	-14%[11.4 µM]	6%	-1%
O=S(=O)(NN1CCOCC1)c1ccc(Cl)s1	-15%	-2%	21µM*	-10%	1.3µM*	29%
O=C(Cn1ncc2c(=O)oc3ccccc3c21)NCc1ccccc1Cl	.	-13%	.	-19%	-21%[59 µM]	8%
COCCNC(=O)CSc1ccc(Cl)cc1	18%	-17%	2%	10%	0%[59 µM]	43%
CCN(CC(=O)Nc1ccc(NC(C)=O)cc1)C(=O)/C=C/c1cn(-c2ccccc2)nc1-c1cccs1	.	-9%	2%	-29%	32µM*	17%
C/C=C/C=C/C(=O)Nc1nccs1	35µM*	-4%	-3%	?	-11%[59 µM]	24%
NC(=O)C1CN(S(=O)(=O)c2ccc(Cl)cc2F)c2ccccc2O1 (centres undefined)	11%	-2%	1%	-10%	79µM*	7%
CCCCCOC(=O)c1[nH]c2c(c1C)C(=O)CC(c1ccco1)C2 (centres undefined)	?	56µM*	24µM*	35µM*	40µM*	?
COc1ccc(CNc2nc3nc(C)c(Cl)c(=O)n3[nH]2)cc1	11%	-19%	-10%	-3%[11.4 µM]	56µM*	84%
Cn1c2cc(C#N)sc2c2cnn(Cc3ccccc3F)c(=O)c21	.	.	.	-13%	.	.
COc1cccc(-c2nnc3n2N=C(c2c(OC)cccc2OC)CS3)c1OC	4%	.	.	-8%	.	.
O=C(c1ccccc1O)N1CCOCC1	12%	-2%	0%	2%	-1%[59 µM]	33%
S=C(NCc1ccco1)Nc1ccc(Oc2ccccc2)cc1	20µM*	?	17µM*	-23%	.	?
O=C(N/N=C/c1cccc([N+](=O)[O-])c1O)C(O)(c1ccccc1)c1ccccc1	?	-28%	-7%	?	.	36%
Cc1cnc(CNc2ncncc2-c2ccccc2C(F)(F)F)cn1	71µM*	.	.	.	.	.
O=C(c1ccc(Cl)cc1)N(Cc1ccco1)Cc1ccco1	.	?	.	-29%	-46%[59 µM]	2%
CC1C(=O)N2CCCc3cc(NC(=O)c4ccccc4C(F)(F)F)cc1c32 (centres undefined)	.	6%	-7%	-11%	-44%	22%
NC(=O)CC[C@@H]1NC(=O)[C@@H]2CCCN2C(=O)c2cc([N+](=O)[O-])cc(I)c2NCCCC[C@@H](C(=O)NC(CC(=O)O)C(N)=O)NC1=O (some centres undefined)	17%	-25%	-5%	-22%	56µM*	42%

Compound activity (PubChem BioAssay)
